A number with no mark means an inactive call. For part of these data: Measured potencies and affinities stand elsewhere. Calls of active or inactive are those of the source. Unless noted, the rule behind the calls is not given here.
Tests used:
[1] = antimalarial activity against Dd2 strain (AID 2302;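 active = growth inhibition above 50% at the single 2 µM test dose, taken to imply half-maximal potency below 2 µM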;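 note: 0% = DMSO untreated growth and 100% = chloroquine plus artemisinin killed control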); conditions: P. falciparum Dd2 in RBCs, LDH growth readout, 72 h; at 2 µM; hits give high values
[2] = HepG2 cytotoxicity, primary screen, cytotoxicity control for P. falciparum antimalarial project, cell-based, ATP luminescence (AID 2303;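 active = inhibition above 50%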;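 note: 0% = DMSO wells and 100% = digitonin-killed cells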); conditions: HepG2 viability, 24-48 h, at 10 µM, hits give high values
[3] = target: L-lactate dehydrogenase (Plasmodium falciparum (isolate CDC / Honduras)) (UniProt Q27743); assay: PfLDH activity inhibition – cell lysate, 3D7 strain, counter-screen for P. falciparum growth inhibition project (AID 2304);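 note: 0% = vehicle and 100% = reference inhibitor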; conditions: P. falciparum 3D7 crude extract, LDH APAD/NBT absorbance; at 2 µM; hits give high values
[4] = inhibition of 3D7 malaria parasite growth – strain 3D7 (AID 2306);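 note: 0% = DMSO wells and 100% = chloroquine plus artemisinin control wells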; conditions: P. falciparum 3D7 erythrocytic growth, LDH absorbance, 72 h; at 2 µM; hits give high values
[5] = target: Calcium-dependent protein kinase 1 (Plasmodium falciparum (isolate 3D7)) (UniProt P62344); assay: PfCDPK1 kinase inhibitors, biochemical, TCAMS library (AID 1159585; cut-off not given, nearly all actives have IC50 up to about 0.98 µM;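 note: inhibitors leave more ATP so luminescence rises with inhibition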); conditions: recombinant PfCDPK1, Kinase-Glo ATP depletion luminescence
[6] = target: Plasmodium falciparum protein kinase 6 (PK6, PF3D7_1337100) (UniProt Q8IDW1); assay: PfPK6 kinase inhibitors, biochemical, TCAMS library (AID 1159586); conditions: recombinant PfPK6, Kinase-Glo ATP depletion luminescence
[7] = target: Protein kinase 7 (PK7), Plasmodium falciparum 3D7 (PF3D7_0213400) (UniProt Q7YTF7); assay: inhibition of Plasmodium PK7 catalytic activity – biochemical, TCAMS antimalarial set, Kinase-Glo luminescence (AID 1159587); conditions: recombinant PfPK7, Kinase-Glo ATP depletion luminescence
[8] = target: Calcium-dependent protein kinase 4 (Plasmodium falciparum (isolate 3D7)) (UniProt Q8IBS5); assay: PfCDPK4 kinase inhibitors, biochemical, TCAMS library (AID 1159588; cut-off not given, nearly all actives have IC50 up to about 0.91 µM); conditions: recombinant PfCDPK4, Kinase-Glo ATP depletion luminescence
Calcium-dependent protein kinase 4 (Plasmodium falciparum (isolate 3D7)), sequence (Q8IBS5 whole entry, looked up): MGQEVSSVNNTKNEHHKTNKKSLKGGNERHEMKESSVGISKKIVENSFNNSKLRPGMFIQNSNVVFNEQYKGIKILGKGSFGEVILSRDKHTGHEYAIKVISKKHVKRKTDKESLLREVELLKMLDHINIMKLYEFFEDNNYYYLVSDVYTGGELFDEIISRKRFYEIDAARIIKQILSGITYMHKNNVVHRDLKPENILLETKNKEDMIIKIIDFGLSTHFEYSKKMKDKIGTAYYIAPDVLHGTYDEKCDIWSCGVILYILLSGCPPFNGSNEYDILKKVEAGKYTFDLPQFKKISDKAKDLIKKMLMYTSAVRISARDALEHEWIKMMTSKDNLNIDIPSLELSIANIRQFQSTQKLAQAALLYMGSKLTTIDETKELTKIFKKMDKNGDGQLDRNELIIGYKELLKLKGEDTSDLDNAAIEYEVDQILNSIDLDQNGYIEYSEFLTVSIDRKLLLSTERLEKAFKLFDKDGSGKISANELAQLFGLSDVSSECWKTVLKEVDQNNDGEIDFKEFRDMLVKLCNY

L-lactate dehydrogenase (Plasmodium falciparum (isolate CDC / Honduras)), sequence (Q27743 whole entry, looked up): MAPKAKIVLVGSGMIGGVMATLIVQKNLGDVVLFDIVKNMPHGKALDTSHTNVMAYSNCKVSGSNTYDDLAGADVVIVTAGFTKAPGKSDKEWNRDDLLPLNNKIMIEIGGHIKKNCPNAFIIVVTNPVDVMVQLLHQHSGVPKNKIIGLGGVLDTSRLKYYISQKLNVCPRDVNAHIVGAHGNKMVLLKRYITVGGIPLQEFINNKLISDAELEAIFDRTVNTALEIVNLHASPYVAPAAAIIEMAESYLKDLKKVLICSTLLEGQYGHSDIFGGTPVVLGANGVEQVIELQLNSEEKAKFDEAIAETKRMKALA
Calcium-dependent protein kinase 1 (Plasmodium falciparum (isolate 3D7)), sequence (P62344 whole entry, looked up): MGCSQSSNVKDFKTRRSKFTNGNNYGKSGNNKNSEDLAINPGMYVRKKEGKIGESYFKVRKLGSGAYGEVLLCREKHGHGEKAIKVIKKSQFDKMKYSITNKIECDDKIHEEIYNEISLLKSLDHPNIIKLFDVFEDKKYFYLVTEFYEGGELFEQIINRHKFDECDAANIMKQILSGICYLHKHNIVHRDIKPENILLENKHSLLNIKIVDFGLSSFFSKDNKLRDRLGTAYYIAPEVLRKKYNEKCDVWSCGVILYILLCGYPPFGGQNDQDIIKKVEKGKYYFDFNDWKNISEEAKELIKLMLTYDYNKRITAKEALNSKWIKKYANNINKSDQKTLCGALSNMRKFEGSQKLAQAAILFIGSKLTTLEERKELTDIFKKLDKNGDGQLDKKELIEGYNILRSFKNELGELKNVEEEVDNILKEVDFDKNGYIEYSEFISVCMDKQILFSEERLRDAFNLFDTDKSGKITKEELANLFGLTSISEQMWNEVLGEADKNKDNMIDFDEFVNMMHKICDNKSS
Protein kinase 7 (PK7), Plasmodium falciparum 3D7 (PF3D7_0213400), sequence (Q7YTF7 1-343): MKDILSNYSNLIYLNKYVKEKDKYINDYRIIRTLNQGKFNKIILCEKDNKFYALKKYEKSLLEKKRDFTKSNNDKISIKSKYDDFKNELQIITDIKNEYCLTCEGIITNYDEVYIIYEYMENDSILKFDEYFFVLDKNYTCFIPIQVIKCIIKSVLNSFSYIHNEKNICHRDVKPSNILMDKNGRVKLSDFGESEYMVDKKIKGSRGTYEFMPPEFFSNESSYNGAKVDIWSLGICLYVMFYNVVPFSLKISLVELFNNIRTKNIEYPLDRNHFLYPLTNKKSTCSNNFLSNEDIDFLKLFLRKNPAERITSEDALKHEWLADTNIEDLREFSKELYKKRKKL
Plasmodium falciparum protein kinase 6 (PK6, PF3D7_1337100), sequence (Q8IDW1 1-305): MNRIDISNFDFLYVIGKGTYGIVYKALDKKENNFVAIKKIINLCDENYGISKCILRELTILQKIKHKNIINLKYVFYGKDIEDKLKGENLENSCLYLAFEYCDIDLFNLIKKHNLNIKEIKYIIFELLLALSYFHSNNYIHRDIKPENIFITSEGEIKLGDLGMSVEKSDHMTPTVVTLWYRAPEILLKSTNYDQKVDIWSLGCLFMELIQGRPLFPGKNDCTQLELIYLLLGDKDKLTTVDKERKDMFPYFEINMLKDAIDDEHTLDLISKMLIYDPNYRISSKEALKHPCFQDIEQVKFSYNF

Row | Structure (SMILES) | growth inhibition [1] | inhibition [2] | inhibition [3] [%] | growth inhibition [4] | outcome [5] | outcome [6] | outcome [7] | outcome [8]
1 | Cc1cc2nc(-c3ccc(C(=O)NC4CCN(Cc5ccccc5)CC4)cc3)[nH]c2cc1C | 99% (active) | -6% | -5 | 93% (active) | inactive | inactive | inactive | inactive
2 | COc1ccc(C(=O)Nc2ccc(Nc3nc(C)cc(N(C)C)n3)cc2)c(OC)c1 | 72% (active) | 34% | 0 | 100% (active) | inactive | inactive | inactive | inactive
3 | Oc1ccccc1CN1CCC2(CCCN(Cc3ccccc3F)C2)C1 (stereo unspecified) | 83% (active) | 13% | -2 | 98% (active) | inactive | inactive | inactive | inactive
4 | Cc1ccccc1NC(=S)NC1CCN(CCCCCNC(=O)/C=C/c2ccc(Cl)c(Cl)c2)CC1 | 7% | 14% | 2 | 99% (active) | inactive | inactive | inactive | inactive
5 | O=C(/C=C/c1ccc(Cl)c(Cl)c1)NCCCCCN1CCC(NC(=O)Nc2ccc(Cl)c(Cl)c2)CC1 | 1% | 23% | 0 | 102% (active) | inactive | inactive | inactive | inactive
6 | Cc1cc(Cl)ccc1N(Cc1ccccc1)c1ccnc(Cl)n1 | 98% (active) | 16% | 2 | 97% (active) | inactive | inactive | inactive | inactive
7 | OC1CCCN(Cc2cccc(-c3ccc(-c4nc5ccccc5[nH]4)cc3)c2)C1 (stereo unspecified) | 16% | 25% | -2 | 85% (active) | inactive | inactive | inactive | inactive
8 | O=S(=O)(NCCN1CCCC1)c1ccc(-c2ccccc2CNC2Cc3ccccc3C2)cc1 | 67% (active) | 19% | -9 | 95% (active) | inactive | inactive | inactive | inactive
9 | CCCCN(CCCC)C(=N)c1cccc2c1CCCC2 | 9% | 11% | -2 | 95% (active) | inactive | inactive | inactive | inactive
10 | O=C(Nc1cccc(-c2nn3ncccc3c2-c2ccnc(Nc3cccnc3)n2)c1)c1c(F)cccc1F | 70% (active) | 5% | -2 | 96% (active) | inactive | inactive | inactive | inactive
11 | Fc1ccc2[nH]c3c(NCCN4CCCCC4)ncnc3c2c1 | 44% | 24% | 0 | 99% (active) | inactive | inactive | inactive | inactive
12 | O=[N+]([O-])c1cccc(CNCC2CCN(Cc3ccc(-c4ccccc4)cc3)CC2)c1 | 91% (active) | 28% | 6 | 101% (active) | inactive | inactive | inactive | inactive
13 | O=C(Nc1ccccc1-c1nc2ccccc2s1)C(Cl)(Cl)Cl | 99% (active) | 12% | -7 | 97% (active) | inactive | inactive | inactive | inactive
14 | N#Cc1cccc(NC(=O)NC2CCN(CCCCCNC(=O)[C@@H]3C[C@H]3c3ccc(Cl)c(Cl)c3)CC2)c1 | -2% | 36% | 3 | 102% (active) | inactive | inactive | inactive | inactive
15 | c1ccc(-c2cccc(-c3ccccn3)n2)nc1 | 99% (active) | 45% | -1 | 98% (active) | inactive | inactive | inactive | inactive
16 | CCC(CSC1CCCCC1)N(C)CCN(C)C(CC)CSC1CCCCC1 (stereo unspecified) | 98% (active) | 84% (active) | -4 | 98% (active) | inactive | inactive | inactive | inactive
17 | O=C(/C=C/c1ccc(Cl)c(Cl)c1)N1CCC(CN2CCC(c3nc4ccccc4n3CCCO)CC2)CC1 | -4% | 60% (active) | -8 | 96% (active) | inactive | inactive | inactive | inactive
18 | c1ccc(Oc2ccc(Nc3ccnc(Nc4ccc(CN5CCOCC5)cc4)n3)cc2)cc1 | 38% | 46% | -4 | 92% (active) | inactive | inactive | inactive | inactive
19 | Cc1c(N)ccc2[nH]c(-c3ccc(N)cc3)nc12 | 40% | 0% | 0 | 97% (active) | inactive | inactive | inactive | inactive
20 | O=S(=O)(Nc1ccc2nccc(N3CCNCC3)c2c1)c1ccc2oc3ccccc3c2c1 | 2% | 16% | -5 | 101% (active) | inactive | inactive | inactive | inactive
21 | COc1ccc(NC(=O)[C@H](CC(C)C)Nc2cc(C)nc(NCc3ccccc3C)n2)cc1 | 78% (active) | 12% | 0 | 101% (active) | inactive | inactive | inactive | inactive

Row | Structure (SMILES) | growth inhibition [1] | inhibition [2] | inhibition [3] [%] | growth inhibition [4] | outcome [5] | outcome [6] | outcome [7] | outcome [8]
22 | CC(C)(C)OC(=O)c1c(NC(=O)/C=C/c2ccc(O)c(O)c2)sc2c1CCCC2 | 77% (active) | 4% | 2 | 97% (active) | inactive | inactive | inactive | inactive
23 | COc1ccc(CNCc2ccsc2)cc1-c1ccc(S(=O)(=O)NCCN2CCCC2)s1 | 34% | 39% | -7 | 101% (active) | inactive | inactive | inactive | inactive
24 | CCc1nc2nc(C)cc(Nc3ccc4c(c3)OCCO4)n2n1 | 55% (active) | 8% | -1 | 88% (active) | inactive | inactive | inactive | inactive
25 | COc1c(CNCCCCCCNCc2c(OC)c(OC)c3ccccc3c2OC)c(OC)c2ccccc2c1OC | 98% (active) | 100% (active) | -2 | 96% (active) | inactive | inactive | inactive | inactive
26 | CNC(=O)c1cnc(Nc2ccc(N3CCN(C)CC3)cc2)nc1Nc1cccc([N+](=O)[O-])c1 | 100% (active) | 31% | -8 | 103% (active) | inactive | inactive | inactive | inactive
27 | CN1CCCC(CN2CCN(Cc3cccc(-c4ccc(-c5nc6ccc(F)cc6[nH]5)cc4)c3)CC2)C1 (stereo unspecified) | 100% (active) | 78% (active) | -1 | 101% (active) | inactive | inactive | inactive | inactive
28 | COc1cc(F)c2ncc(Cl)c(CCN3CCC(NCc4ccc5c(c4)NC(=O)CS5)CC3)c2c1 | 85% (active) | 27% | -6 | 100% (active) | inactive | inactive | inactive | inactive
29 | Cc1cc(C)cc(NC(=S)NCCCCN2CCN(c3cccc(Cl)c3)CC2)c1 | 13% | 11% | 3 | 88% (active) | inactive | inactive | inactive | inactive
30 | CN(C)Cc1ccc(-c2cccc(NC(=O)c3ccc(Cl)cc3)c2)cc1 | 13% | 24% | 3 | 94% (active) | inactive | inactive | inactive | inactive
31 | O=C(Nc1ccc(OC2CCN(Cc3ccccc3)CC2)c(Cl)c1)c1cccs1 | 95% (active) | 2% | 4 | 96% (active) | inactive | inactive | inactive | inactive
32 | CC1=C(C(=O)Nc2cc3cn[nH]c3cc2F)C(c2cccc(NS(C)(=O)=O)c2)CC(=O)N1 (stereo unspecified) | 97% (active) | -10% | -4 | 96% (active) | inactive | inactive | inactive | inactive
33 | O=C(Nc1cccc(Cl)c1)OC1CCCN2CCCCC12 (stereo unspecified) | -4% | 6% | 1 | 85% (active) | inactive | inactive | inactive | inactive
34 | FC(F)(F)c1cccc(Nc2nc3nonc3nc2NC2C3CC4CC(C3)CC2C4)c1 (stereo unspecified) | 100% (active) | 72% (active) | -2 | 103% (active) | inactive | inactive | inactive | inactive
35 | FC(F)(F)c1ccc(COc2cc(Cl)ccc2Cn2ccnc2)cc1 | 0% | 13% | -5 | 95% (active) | inactive | inactive | inactive | inactive
36 | CCC(CC)N1CCN(CC(=O)Nc2ccc([N+](=O)[O-])cc2C(=O)Nc2cccc(OC)c2)CC1 | 35% | 35% | 0 | 100% (active) | inactive | inactive | inactive | inactive
37 | Cc1cc(C2CCN(CCCCNC(=O)c3ccc(-c4ccc(C#N)cc4)cc3)CC2)c(C)cc1OCCO | 68% (active) | 20% | 2 | 96% (active) | inactive | inactive | inactive | inactive
38 | COc1cc(C=NNc2nc(Nc3ccccc3)nc(Nc3ccccc3)n2)ccc1OCc1ccccc1[N+](=O)[O-] | 18% | 8% | 3 | 98% (active) | inactive | inactive | inactive | inactive
39 | CCCOc1cccc(C(=O)N[C@@H](Cc2ccccc2)[C@H](O)CNCc2ccccc2OC)c1 | 61% (active) | 11% | 0 | 95% (active) | inactive | inactive | inactive | inactive
40 | CC(C)c1cccc(OCC2CCN(c3ncc(C(=O)NC4CC4)cc3Cl)CC2)c1 | 95% (active) | 9% | -1 | 94% (active) | inactive | inactive | inactive | inactive
41 | CC(C)(C)c1ccc(CN2CCC(CNC(=O)c3cc(-c4cccc(C(F)(F)F)c4)cs3)C2)cc1 (stereo unspecified) | 84% (active) | 80% (active) | 1 | 100% (active) | inactive | inactive | inactive | inactive
42 | COc1cc2nc(Nc3ccc(C)cc3)nc(Nc3ccc(C)cc3)c2cc1OC | 100% (active) | 99% (active) | -1 | 101% (active) | inactive | inactive | inactive | inactive
